Molecules are shown by their SMILES. About 1,400 (64%) of roughly 2,200 compounds were called active.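 The calls were made as follows: active = luminescence in either replicate above plate mean of wells with a partly effective reference agonist dose plus 3 SD; inactive = the rest.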 The set was probably picked from earlier hits. The entries come from a sample that favours actives as a whole.

The test can be described thus: effects on beta-adrenoceptor cAMP reporter signal – cell-based, secondary assay 2, luminescence, counter-screen for D1 allosteric modulator project, confirmation (AID 647).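 Also: isoproterenol raises cAMP through native beta-adrenoceptor Gs so signal bypasses D1; raw luminescence counts from the Envision reader with one value per duplicate well.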 As to conditions: HEK293 D1 CRE-luciferase, isoproterenol EC30 counter-screen; at 10 µM; active compounds read high.
Consider `CCC(=NCc1ccco1)c1c(O)n(Cc2ccccc2)c(=O)[nH]c1=O`, for which the luminescence was 3640 (active).

Values taken from PubChem BioAssay AID647 (Vanderbilt High Throughput Screening Facility, 2007).
